Measurements: PubChem BioAssay (EPA / NIEHS)
The source made the active and inactive calls. Rule for the calls: active = hit-call score of the fitted dose curve at least 0.9, where 1 is the maximum; inactive = score below 0.9.

Biological target: Hepatocyte nuclear factor 6 (Homo sapiens) (UniProt Q9UBC0)
Assay: ATG_HNF6_CIS: Attagene CIS-FACTORIAL HepG2 Assay for human Hepatocyte Nuclear Factor 6 (HNF6) (AID 2282952)
Details: HepG2 Attagene cis-factorial HNF6 reporter transcription; actives raise or lower the signal
Procedure, shortened: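 Transiently transfected HepG2 cells expressing cis-regulated reporter transcription units were exposed to chemical for 24 h in a 24-well format. Reporter transcript abundance was determined by fluorescence capillary electrophoresis.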

Hepatocyte nuclear factor 6 (Homo sapiens), sequence (Q9UBC0 whole entry, looked up): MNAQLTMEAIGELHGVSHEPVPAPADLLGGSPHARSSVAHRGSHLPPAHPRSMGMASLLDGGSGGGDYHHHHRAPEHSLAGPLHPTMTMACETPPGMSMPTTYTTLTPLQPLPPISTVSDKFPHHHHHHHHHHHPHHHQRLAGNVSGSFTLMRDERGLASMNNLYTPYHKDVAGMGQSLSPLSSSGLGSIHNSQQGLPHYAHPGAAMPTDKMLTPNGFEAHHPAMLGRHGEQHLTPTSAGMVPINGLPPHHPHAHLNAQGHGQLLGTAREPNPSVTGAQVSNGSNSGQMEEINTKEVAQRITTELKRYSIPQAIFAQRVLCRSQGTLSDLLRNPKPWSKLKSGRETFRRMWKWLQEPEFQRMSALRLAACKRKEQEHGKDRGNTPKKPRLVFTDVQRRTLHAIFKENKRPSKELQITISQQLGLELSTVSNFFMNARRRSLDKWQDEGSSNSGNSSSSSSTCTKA

| SMILES | outcome | AC50 |
| --- | --- | --- |
| CC(C)=CCOC(=O)c1ccccc1 | inactive |  |
| Oc1cccc2ccccc12 | inactive |  |
| C=CN1CCCCCC1=O | inactive |  |
| Oc1ccc(Oc2ccccc2)cc1 | inactive |  |
| CC(=O)CCc1ccccc1 | inactive |  |
| CNC[C@H](O)[C@@H](O)[C@H](O)[C@H](O)CO | inactive |  |
| CN(C)c1ccc(C(c2ccccc2)c2ccc(N(C)C)cc2)cc1 | inactive |  |
| c1ccc2c(c1)Oc1ccccc1S2 | inactive |  |
| CCCCCC[C@@H](O)C/C=C\CCCCCCCC(=O)O |  | 160 µM (active) |
| CC[N+](CC)(CC(=O)Nc1c(C)cccc1C)Cc1ccccc1 (tested in a mixture with another compound) | inactive |  |

Biological target: Heat shock factor protein 1 (Homo sapiens) (UniProt Q00613)
Assay: ATG_HSE_CIS: Attagene CIS-FACTORIAL HepG2 Assay for human Heat Shock Transcription Factor 1 (HSE) (AID 2282953)
Details: HepG2 HSE cis-reporter, Attagene RNA transcription; actives raise or lower the signal
Procedure, shortened: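 Cells were transfected with cis-element-driven reporter constructs, dosed for 24 h, then total RNA was reverse-transcribed and reporter cDNA amplified, FAM-labelled and digested with HpaI. Fragments were resolved by capillary electrophoresis; gain or loss was fitted against DMSO.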

Heat shock factor protein 1 (Homo sapiens), sequence (Q00613 whole entry, looked up): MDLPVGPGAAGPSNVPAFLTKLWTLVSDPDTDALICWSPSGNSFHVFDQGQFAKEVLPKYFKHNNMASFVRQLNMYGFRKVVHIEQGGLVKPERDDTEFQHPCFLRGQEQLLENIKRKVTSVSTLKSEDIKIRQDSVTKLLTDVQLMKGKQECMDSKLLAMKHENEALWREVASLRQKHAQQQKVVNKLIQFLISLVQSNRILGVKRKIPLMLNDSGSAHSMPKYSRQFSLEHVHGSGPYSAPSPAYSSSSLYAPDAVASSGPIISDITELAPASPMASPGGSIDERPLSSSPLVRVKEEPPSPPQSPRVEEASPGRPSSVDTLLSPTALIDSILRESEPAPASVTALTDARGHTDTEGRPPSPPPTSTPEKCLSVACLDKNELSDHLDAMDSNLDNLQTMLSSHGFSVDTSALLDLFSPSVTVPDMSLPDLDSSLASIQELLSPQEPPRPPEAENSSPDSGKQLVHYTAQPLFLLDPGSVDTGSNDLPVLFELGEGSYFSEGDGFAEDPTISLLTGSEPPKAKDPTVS

| SMILES | outcome | AC50 |
| --- | --- | --- |
| CNC(=C[N+](=O)[O-])NCCSCc1csc(CN(C)C)n1 | inactive |  |
| O=C1CCCCCCCCCCCCCC1 |  | 62.1 µM (active) |
| CCCC(=O)OC/C=C(\C)CCC=C(C)C | inactive |  |
| COC(=O)c1ccccc1 | inactive |  |
| O=C(O)/C=C/C(=O)O | inactive |  |
| O=S(=O)(O)c1cccc2ccccc12 | inactive |  |
| C/C=C(\C)C(=O)OCC/C=C\CC | inactive |  |
| CC/C=C\CC/C=C/C(OCC)OCC |  | 156 µM (active) |
| C=CCOCC(CC)(CO)COCC=C | inactive |  |
| CN1CCCC1 | inactive |  |
| CCO[Si](CCCN)(OCC)OCC | inactive |  |
| CCCCCCC1CCC(=O)O1 (stereo unspecified) | inactive |  |
| O=[N+]([O-])c1ccccc1C(F)(F)F | inactive |  |
| CCc1cc(C(N)=S)ccn1 | inactive |  |
| CCC(C)=NO | inactive |  |
| COc1cccc(OC)c1C(=O)O | inactive |  |
| C=C1CC[C@H]2C[C@@H]1C2(C)C | inactive |  |
| CCCCCC1CCCC(=O)O1 (stereo unspecified) | inactive |  |

| SMILES | outcome | AC50 |
| --- | --- | --- |
| COC(=O)[C@]1(C)CCC[C@@]2(C)[C@H]1CC=C1C=C(C(C)C)CC[C@@H]12 |  | 26.4 µM (active) |
| Cc1cc2nc3c(=O)[nH]c(=O)nc-3n(C[C@H](O)[C@H](O)[C@H](O)CO)c2cc1C | inactive |  |
| Cc1cc(-n2nc3ccc(Cl)cc3n2)c(O)c(C(C)(C)C)c1 | inactive |  |
| O=C(OCc1ccccc1)c1ccccc1 | inactive |  |
| CCCCCCC1CCCC(=O)O1 (stereo unspecified) | inactive |  |
| c1ccc(CNc2ncnc3nc[nH]c23)cc1 | inactive |  |
| NC(=O)c1ccc(N)cc1 | inactive |  |
| CC(=O)Nc1c(I)c(NC(C)=O)c(I)c(C(=O)O)c1I | inactive |  |
| CC(C)=CCOC(=O)c1ccccc1 | inactive |  |
| CC(C)(C)NC(=O)[C@@H]1CN(Cc2cccnc2)CCN1C[C@@H](O)C[C@@H](Cc1ccccc1)C(=O)N[C@H]1c2ccccc2C[C@H]1O | inactive |  |
| Oc1cccc2ccccc12 | inactive |  |
| C=CN1CCCCCC1=O | inactive |  |
| Oc1ccc(Oc2ccccc2)cc1 | inactive |  |
| CC(=O)CCc1ccccc1 | inactive |  |
| CNC[C@H](O)[C@@H](O)[C@H](O)[C@H](O)CO | inactive |  |
| CN(C)c1ccc(C(c2ccccc2)c2ccc(N(C)C)cc2)cc1 | inactive |  |
| c1ccc2c(c1)Oc1ccccc1S2 | inactive |  |
| CCCCCC[C@@H](O)C/C=C\CCCCCCCC(=O)O |  | 187 µM (active) |
